# LAP4-GFP MLPCN = modulators of LAP4-GFP expression in yeast, primary screen, S. cerevisiae, multiplex flow cytometry, MLPCN library. GFP response vs DMSO, % at 10 µM. actives 0.34% (n = 320,000). 3 h; median GFP as percent of DMSO wells;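 active = GFP response vs DMSO above a set limit, about the screen mean plus 3 SD, cut at about 150% in these data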
# VLA-4 inh = inhibition in human VLA-4 binding assay, primary screen, VLA-4 allosteric modulator project, MLPCN library, flow cytometry, VLA-4 expressing cells; AID 2557, 2010; inhibition, % (about 7 µM as worked out from the volumes in the protocol); actives 0.2% (n = 330,000); Integrin alpha-4 (Homo sapiens), P13612; ligand binding flow cytometry; in the data active = inhibition above about 50%
# Target sequence (P13612 whole entry, looked up): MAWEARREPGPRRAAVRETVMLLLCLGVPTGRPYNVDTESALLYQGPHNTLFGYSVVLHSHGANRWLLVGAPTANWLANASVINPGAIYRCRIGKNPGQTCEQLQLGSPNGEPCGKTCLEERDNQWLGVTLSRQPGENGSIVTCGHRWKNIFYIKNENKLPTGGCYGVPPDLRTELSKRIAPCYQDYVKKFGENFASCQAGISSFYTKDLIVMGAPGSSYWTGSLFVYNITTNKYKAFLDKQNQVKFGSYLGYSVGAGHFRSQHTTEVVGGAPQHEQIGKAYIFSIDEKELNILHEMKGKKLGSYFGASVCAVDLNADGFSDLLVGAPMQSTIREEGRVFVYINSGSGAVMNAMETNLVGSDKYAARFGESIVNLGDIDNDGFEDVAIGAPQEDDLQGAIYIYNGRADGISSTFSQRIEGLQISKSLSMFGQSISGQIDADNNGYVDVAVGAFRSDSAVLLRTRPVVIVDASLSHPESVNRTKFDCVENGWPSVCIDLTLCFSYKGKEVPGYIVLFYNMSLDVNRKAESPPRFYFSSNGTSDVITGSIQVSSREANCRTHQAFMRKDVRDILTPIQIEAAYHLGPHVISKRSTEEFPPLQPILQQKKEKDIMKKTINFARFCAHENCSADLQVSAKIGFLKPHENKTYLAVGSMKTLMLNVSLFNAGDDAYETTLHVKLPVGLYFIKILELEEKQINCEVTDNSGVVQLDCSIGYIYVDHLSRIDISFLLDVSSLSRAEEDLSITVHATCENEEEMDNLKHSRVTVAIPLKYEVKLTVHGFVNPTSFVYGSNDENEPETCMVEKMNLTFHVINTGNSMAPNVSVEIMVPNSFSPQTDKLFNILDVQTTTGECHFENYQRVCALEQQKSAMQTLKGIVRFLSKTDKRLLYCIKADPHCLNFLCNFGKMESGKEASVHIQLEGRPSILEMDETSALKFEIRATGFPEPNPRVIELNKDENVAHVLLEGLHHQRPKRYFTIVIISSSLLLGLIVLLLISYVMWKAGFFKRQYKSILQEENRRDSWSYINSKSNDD
# RPL19A-GFP yeast = RPL19A-GFP expression modulators in yeast, primary screen, cell-based, S. cerevisiae, multiplex flow cytometry, MLPCN; S. cerevisiae RPL19A-GFP strain, 3 h; active compounds read low; percent response vs DMSO, % at 10 µM; actives 0.3% (n = 330,000);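 active = percent response vs DMSO below 50%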;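 also: median channel GFP fluorescence of the barcoded RPL19A-GFP strain; ratio of sample median GFP to plate DMSO average so 100% = DMSO; lower means less RPL19A-GFP as with rapamycin TOR inhibition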
# CIT2-GFP yeast = modulators of CIT2-GFP expression in yeast, primary screen, S. cerevisiae, GFP fusion, multiplex flow cytometry, MLPCN library; AID 2029, 2009; S. cerevisiae CIT2-GFP strain, 3 h; 100 means same as DMSO wells; GFP response vs DMSO, % at 10 µM; actives 0.065% (n = 320,000);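 active = GFP response relative to DMSO above a set limit, near the screen mean plus 3 SD, cut at about 150% in these data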;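 also: ratio of well median GFP fluorescence to mean of DMSO wells on the plate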
# MEP2-GFP yeast = modulators of MEP2-GFP levels in yeast, primary screen, S. cerevisiae, multiplex flow cytometry, MLPCN library; S. cerevisiae MEP2-GFP strain, 3 h; 100% = DMSO control level; GFP response vs DMSO, % at 10 µM; actives 0.51% (n = 330,000); AID 2016, 2009;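 active = GFP response versus DMSO above a set limit, roughly screen mean plus 3 SD, cut at about 180% in these data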;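 also: median GFP fluorescence of the barcode-gated MEP2-GFP cells per well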
# AGP1-GFP MLPCN = modulators of AGP1-GFP expression in yeast TOR pathway, primary screen, cell-based, multiplex flow cytometry, S. cerevisiae, MLPCN library. 3 h; GFP as percent of DMSO wells. GFP response vs DMSO, % at 10 µM. actives 0.02% (n = 320,000). AID 2066, 2009;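 active = GFP response relative to DMSO above a set limit, near screen average plus 3 SD, cut at about 150% in these data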;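 also: median GFP channel fluorescence of the gated AGP1 strain per well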
# LAP4-GFP pick2 = LAP4-GFP expression modulators in yeast, confirmation, cell-based, second cherry pick, flow cytometry; GFP response vs DMSO, % at 10 µM; actives 20% (n = 590); shares compounds with LAP4-GFP MLPCN; S. cerevisiae LAP4-GFP strain, 3 h;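 active = GFP signal as percent of the solvent control above about 150%, meaning raised reporter expression, limit read from the data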;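 also: ratio of well median GFP fluorescence to plate DMSO mean so 100% = DMSO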
# MEP2 cherry2 = modulators of MEP2-GFP levels in yeast, confirmation, S. cerevisiae, flow cytometry GFP, second cherry picks; shares compounds with LAP4-GFP MLPCN; S. cerevisiae MEP2-GFP strain, 3 h; GFP response vs DMSO, % at 10 µM; actives 10% (n = 590); AID 2622, 2010;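 active = GFP signal above 150% of the solvent control wells, that is a rise of more than half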;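 also: median channel GFP fluorescence of all gated yeast cells per well; ratio of median GFP to plate DMSO average so 100% = DMSO level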
# RPL19A GFP CP2 = RPL19A-GFP modulators in TOR pathway yeast, confirmation, cell-based, S. cerevisiae, flow cytometry, second cherry pick; shares compounds with LAP4-GFP MLPCN; S. cerevisiae RPL19A-GFP strain, 3 h; active compounds read low; 100% means same as DMSO wells; GFP response vs DMSO, % at 10 µM; actives 3% (n = 590); AID 2623, 2010;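 active = under 65% GFP response relative to DMSO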;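 also: median GFP channel fluorescence per well over the all cells gate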
# CIT2-GFP pick2 = modulators of CIT2-GFP expression in yeast, confirmation, flow cytometry, second cherry pick, single plex | S. cerevisiae CIT2-GFP strain, 3 h; DMSO control wells read 100% | GFP response vs DMSO, % at 10 µM | actives 8% (n = 590) | shares compounds with LAP4-GFP MLPCN;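 active = GFP response vs DMSO above about 150%, limit read from the data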;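 also: median green fluorescence per well over all gated yeast cells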
# AGP1-GFP pick2 = AGP1-GFP expression modulators, hit retest, confirmation, cell-based, flow cytometry, S. cerevisiae, cherry pick set 2. shares compounds with LAP4-GFP MLPCN. S. cerevisiae AGP1-GFP strain, 3 h. percent response vs DMSO, % at 10 µM. 590 tested, under 10 active. AID 2643, 2010;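 active = over 150 percent of DMSO response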;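 also: median GFP channel fluorescence over all cells without mother daughter split; sample median GFP divided by mean DMSO control so 100% equals DMSO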
# Yeast autofluor = compound autofluorescence in yeast s288c, dose response, artefact control for yeast TOR pathway GFP screen, s288c strain; shares compounds with LAP4-GFP MLPCN; S. cerevisiae s288c, 520 nm autofluorescence, flow cytometry, 3 h; active compounds read high; zero means same as solvent-only cells; fluorescence change (kMESF span) at 33 µM; 610 tested, under 10 active;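 active = fluorescence span over the dose series, or activity score, above about 33, limit read from the data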
# s288c autofl DR = autofluorescence of compounds in yeast s288c, dose response, artefact control for yeast TOR pathway GFP screen, primary hits, KU SAR, s288c parental; 110 tested, under 10 active; AID 488829, 2010; S. cerevisiae s288c parental, compound autofluorescence, flow cytometry, 3 h; shares compounds with LAP4-GFP MLPCN; fluorescence change (span) at 33 µM;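 active = fluorescence change span, or the activity score built from it, above 25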
# TORC1 bypass gr = wild-type yeast growth inhibition sparing TORC1 bypass cells, mechanism study for yeast TOR pathway GFP screen, BY4741 wild type, TORC1 bypass strain | growth rating (0-3) at 30 µM | shares compounds with LAP4-GFP MLPCN | S. cerevisiae BY4741 spot growth rating, 48-72 h; active compounds read low | 120 tested, under 10 active;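 active = growth rating at most 1 for wild type yeast while the TORC1 bypass strain still grows fully, rated 3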
# An asterisk follows results filed as active; nt = no result shown; [ ] = dose if it differs, or a comment. Most compounds without a hit are left out; they make up all but 1.1% or so of the library.
SMILES,LAP4-GFP MLPCN,VLA-4 inh,RPL19A-GFP yeast,CIT2-GFP yeast,MEP2-GFP yeast,AGP1-GFP MLPCN,others
NS(=O)(=O)c1ccc(N2N=C(c3ccccc3)CC2c2ccccc2)cc1 (configuration not stated),104,0,104,86,105,63,
CSC(=CC(=O)c1ccccc1)SC,98,-7,105,96,104,101,
COc1ccccc1C(=O)N1CCN(C(=O)c2oc3ccc(C)cc3c2C)CC1,76,1,101,95,97,87,
Cc1ccc2c(c1)nnn2C1CCN(S(=O)(=O)c2ccc(C(=O)N(C)C3CCCCC3)cc2)CC1,103,-28,64,104,134,29,LAP4-GFP pick2=96;MEP2 cherry2=94;RPL19A GFP CP2=100;CIT2-GFP pick2=108;AGP1-GFP pick2=99
Nc1nc(Nc2cccc(F)c2)nc(Nc2cccc(F)c2)c1[N+](=O)[O-],nt,nt,nt,nt,nt,nt,s288c autofl DR=0;TORC1 bypass gr=3
C=CCN(C(=O)c1csnn1)C(C(=O)NCc1ccc(F)cc1)c1cccs1 (configuration not stated),96,-1,103,100,106,98,
CNc1nc(N)c([N+](=O)[O-])c(Nc2ccc(F)cc2)n1,nt,nt,nt,nt,nt,nt,s288c autofl DR=0.42;TORC1 bypass gr=3
c1ccc(CCNc2nc(-c3ccncc3)cs2)cc1,106,-2,100,102,100,97,
COc1ccc(CCNC(=O)c2cc([N+](=O)[O-])ccc2N2CCOCC2)cc1,102,18,97,107,95,106,
O=C(NC(=S)Nc1ccc2oc(=O)ccc2c1)c1cccc(Cl)c1,87,1,55,106,139,23,LAP4-GFP pick2=97;MEP2 cherry2=103;RPL19A GFP CP2=102;CIT2-GFP pick2=101;AGP1-GFP pick2=102;Yeast autofluor=0.2
Nc1nc(Nc2ccccc2)nc(Nc2cccc(F)c2)c1[N+](=O)[O-],nt,nt,nt,nt,nt,nt,s288c autofl DR=0.26;TORC1 bypass gr=3
CC1=CCC2C(=O)N(c3ccc4ccccc4n3)C(=O)C2C1 (configuration not stated),101,0,103,67,115,40,
COc1cccc(C(=O)NCCS(=O)(=O)NCc2ccco2)c1,151*,0,85,84,88,102,LAP4-GFP pick2=101;MEP2 cherry2=105;RPL19A GFP CP2=100;CIT2-GFP pick2=103;AGP1-GFP pick2=100
O=C(COc1ccc(F)cc1)Nc1ccccc1N1CCOCC1,102,24,99,93,100,104,
Cc1ccc(/C=c2\sc3nc(-c4cccs4)nn3c2=O)o1,174*,-56,103,125,149,104,Yeast autofluor=1.4
CC(C)(C)NC(=O)[C@@H]1CN(Cc2cccnc2)CCN1C[C@@H](O)C[C@@H](Cc1ccccc1)C(=O)N[C@H]1c2ccccc2C[C@H]1O,105,-16,100,98,92,101,
O=S(=O)(c1ccccc1)c1ccc(C(F)(F)F)cn1,102,4,92,95,93,nt,Yeast autofluor=-0.2
Cc1cc2c(C)nc3ccccc3c2o1,92,21,64,102,170,27,LAP4-GFP pick2=94;MEP2 cherry2=93;RPL19A GFP CP2=103;CIT2-GFP pick2=107;AGP1-GFP pick2=98
CCNC(=S)NNC(=O)Cn1c(=O)c2c(ncn2CCOC)n(Cc2ccccc2)c1=O,179*,0,85,81,221*,97,LAP4-GFP pick2=99;MEP2 cherry2=108;RPL19A GFP CP2=101;CIT2-GFP pick2=102;AGP1-GFP pick2=100
Cc1ccc(NC(=O)CSc2ccc(Br)cc2)cc1S(=O)(=O)N1CCOCC1,106,9,101,109,106,106,
COc1cccc(NC(=O)c2cccc(Cl)c2)c1,153*,13,95,65,92,75,LAP4-GFP pick2=104;MEP2 cherry2=105;RPL19A GFP CP2=103;CIT2-GFP pick2=88;AGP1-GFP pick2=91
Cc1cccc(C(=O)NC(=S)NNC(=O)Cc2ccccc2)c1,209*[may fluoresce green],-5,111,88,104,105,LAP4-GFP pick2=293*;MEP2 cherry2=138;RPL19A GFP CP2=116;CIT2-GFP pick2=156*;AGP1-GFP pick2=107;Yeast autofluor=1.5
O=C(/C=C/c1ccccc1[N+](=O)[O-])c1ccccc1Br,156*,24,97,83,104,92,Yeast autofluor=8.8
O=S(=O)(/N=C(\Sc1ccccc1)c1ccccc1)c1ccc(Cl)cc1,111,8,97,86,100,96,LAP4-GFP pick2=110;MEP2 cherry2=105;RPL19A GFP CP2=98;CIT2-GFP pick2=99;AGP1-GFP pick2=100
COc1ccc(-c2cc3nc4n(c(=O)c3s2)CCC4)cc1,110,-5,65,68,111,65,LAP4-GFP pick2=95;MEP2 cherry2=103;RPL19A GFP CP2=64*;CIT2-GFP pick2=85;AGP1-GFP pick2=69;Yeast autofluor=0.5
Cc1ccc(SCC(=O)NNC(=O)CCS(=O)(=O)c2ccc(C)cc2)cc1,219*,2,76,87,109,115,LAP4-GFP pick2=105;MEP2 cherry2=101;RPL19A GFP CP2=99;CIT2-GFP pick2=103;AGP1-GFP pick2=99
O=C(/C=C/c1cc(Br)ccc1O)c1ccco1,196*,22,77,70,87,88,Yeast autofluor=-0.1
CCN(C(=O)CSc1nnc(-c2ccc3c(c2)OCO3)o1)C1CCS(=O)(=O)C1 (configuration not stated),102,4,98,100,100,94,

# Screening data deposited in PubChem by NMMLSC.
